Experimental data published in PubChem BioAssay AID623957 (NMMLSC, 2012).
Calls of active or inactive are those of the source.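 Rule for the calls: active = compounds whose fitted half-maximal concentration for lowering the signal is under 100 µM; inactive = the rest.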

Assay: fluorescence change in empty-vector K562 cells, dose response, counter-screen for ABCB6 inhibitor project, cell-based, flow cytometry, cherry pick set 1 (AID 623957)

Which outcome does the source give for `C[N+](C)(C)CC1CCCC(C[N+](C)(C)C)C1=O` (stereo unspecified) here?
Its outcome is “inactive”.
